Rab9 promoter act: qHTS Assay for Rab9 Promoter Activators | Huh7 Rab9 promoter-luciferase reporter, luminescence, 24 h | Potency, µM (titrated, usually from 9.22 µM), without a hit: at the highest dose activation, negative = inhibition, most hits filed as activators | hit rate 2.8% among 320,000 | AID 485297, 2010; also: % of control where 0% means no effect; nearly all actives have a fitted effect of over 60% in size
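Luminescence read-out: Huh7 cells stably expressing Rab9-luciferase, treated 24 h with compound at 37 °C, then lysed with luciferase reagent for 10 min at ambient before reading.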
KinaseGlo FLuc: Counterscreen for Luciferase (Kinase-Glo TM) Inhibition | hit rate 0.28% among 200,000 | Potency, µM (series often up to 38.3 µM), for inactives: at the highest dose activity change, negative = inhibition, usual class: inhibitors | Kinase-Glo luciferase, ATP luminescence, 8 min | Luciferin 4-monooxygenase (Photuris pensylvanica), Q27757; also: % is scaled to controls: 0 for no effect and ±100 for the full control effect; nearly all actives have a fitted effect of over 60% in size
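Inhibition of Kinase-Glo luciferase light generation was assessed at 10 uM ATP in pH 7.2 imidazole buffer, with luminescence measured after eight minutes at ambient temperature.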
NPC1 promoter act: qHTS Assay for NPC1 Promoter Activators; hit rate 2.4% among 320,000; Huh7 NPC1 promoter luciferase reporter, 24 h; Potency, µM (doses to about 9.22 µM), without a hit: top-dose activation, hits mostly activators; also: % of control where 0% means no effect; nearly all actives have a fitted effect of over 60% in size
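Compounds in DMSO were transferred onto Huh7 NPC1-luciferase reporter cells pre-incubated 2 h; after 24 h at 37 °C, Amplite reagent was dispensed and luminescence recorded 10 min later.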
SMN2 splice up: qHTS Assay for Enhancers of SMN2 Splice Variant Expression; HEK293 SMN2-luciferase splicing reporter, luminescence, 30-36 h; Potency, µM (titrated, usually from 46.1 µM), inactives show at the top dose activity change, positive = activation, actives largely listed as activators; hit rate 2.8% among 210,000; also: % of control where 0% means no effect; nearly all actives have a fitted effect of over 55% in size
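qHTS luciferase splicing reporter: luminescence rises when SMN2 exon 7 is included in transfected HEK293 cells. Compound exposure lasted 30-36 h at 37C, with 4.5 mM final sodium butyrate as control, followed by a ONE-Glo read.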
FLuc modulator: qHTS profiling assay for firefly luciferase inhibitor/activator using purifed enzyme and Km concentrations of substrates (counterscreen for miR-21 project); hit rate 6.9% among 360,000; AID 588342, 2011; Potency, µM (series often up to 57.5 µM), for inactives: top-dose activity change, negative = inhibition, actives largely listed as inhibitors; Luciferin 4-monooxygenase (Photinus pyralis), P08659; purified FLuc, Km substrates, luminescence inhibition;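 also: plate controls were vehicle for no effect and reference inhibitor for full effect; nearly all actives have a fitted effect of over 55% in size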
Target sequence (P08659 whole entry, looked up): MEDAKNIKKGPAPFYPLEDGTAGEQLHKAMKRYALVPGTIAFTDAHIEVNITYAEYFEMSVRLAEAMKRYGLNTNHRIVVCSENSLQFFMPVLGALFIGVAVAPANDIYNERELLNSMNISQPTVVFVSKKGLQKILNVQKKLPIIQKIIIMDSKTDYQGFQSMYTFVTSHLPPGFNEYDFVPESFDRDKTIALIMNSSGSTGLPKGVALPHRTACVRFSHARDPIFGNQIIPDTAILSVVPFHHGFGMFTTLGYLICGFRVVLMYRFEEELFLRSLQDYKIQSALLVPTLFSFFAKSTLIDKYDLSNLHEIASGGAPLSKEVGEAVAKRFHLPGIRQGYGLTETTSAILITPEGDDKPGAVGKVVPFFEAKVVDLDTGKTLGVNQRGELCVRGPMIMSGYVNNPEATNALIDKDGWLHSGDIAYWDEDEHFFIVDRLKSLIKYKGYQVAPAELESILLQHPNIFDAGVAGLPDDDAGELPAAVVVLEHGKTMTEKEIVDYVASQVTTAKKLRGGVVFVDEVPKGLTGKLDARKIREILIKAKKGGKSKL
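Biochemical qHTS of compounds, final roughly 60 µM downward over six points, against 10 nM purified firefly luciferase using Km concentrations of substrates (10 uM D-luciferin, 10 uM ATP) in Tris acetate pH 7.5 buffer; luminescence output.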
ELG1 genotox: qHTS screen for small molecules that induce genotoxicity in human embryonic kidney (HEK293T) cells expressing luciferase-tagged ELG1; HEK293T ELG1-luciferase reporter, luminescence, 16 h; Potency, µM (top dose mostly 46 µM), inactives show top-dose activity change, positive = activation, hits mostly activators; hit rate 1.3% among 330,000; AID 504466, 2011; also: % of control where 0% means no effect; nearly all actives have a fitted effect of over 60% in size
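After overnight (16 hr) compound treatment at 37 °C, ELG1-luciferase HEK293T cells were lysed with ONE-Glo; luminescence quantified 30 min later at room temperature.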
* marks the source's active call; other numbers are inactive results; ? = inconclusive; . = no result given; ! = a repeat was not active; [ ] = remark or other dose. In the library only some 7.4% were active in any assay of this set; here they are far more common. Calls follow the shape of the dose curve; as a rule, active = well fitted curve in the direction sought with a large enough effect; inconclusive = small, poorly fitted or top-dose-only effect, or another doubt; inactive = no such curve, though single readings can be large; an effect the other way counts as inactive or inconclusive. Potency is read from the fitted curve at half-maximal effect.

SMILES	Rab9 promoter act	KinaseGlo FLuc	NPC1 promoter act	SMN2 splice up	FLuc modulator	ELG1 genotox
COC1=C/C(=C/c2c(N)n3nc(CC(=O)N4CCCC4)sc3nc2=O)C=CC1=O	0.2%	.	1.7%	.	3.4%	0.1%
O=C(Nc1ncccc1O)c1ccc2c(c1)OCCO2	2.51µM*	.	3.55µM*	.	15.1µM*	20.6µM*
Cc1ccc2cc3c(N)c(C(=O)N4CCOCC4)sc3nc2c1	3.98µM*	.	0.316µM*	.	2.39µM*	1.16µM*
CCN(C(=O)/C=C/c1ccc2c(c1)OCO2)c1ccccc1	14.5%	-4.9%	8.3%	-8.4%	?	1.5%
Cc1cc(=O)n2[nH]c(N)c(N=Nc3ccccc3)c2n1	2.2%	-9.8%	-1.8%	18.5%	?	-6.0%
CCCCOc1ccc(-c2nc(-c3cccnc3)no2)cc1	2µM*	-2.6%	3.55µM*	12.6µM*	4.26µM*	6.51µM*
Cc1ccc(NC(=O)c2c(C)oc3ccc(O)c(CN4CCCCC4)c23)c(C)c1	.	.	.	-8.4%	-16.4%	.
COc1cc(/C=C2\SC(=S)N(Nc3ncc(C(F)(F)F)cc3Cl)C2=O)ccc1O	-3.3%	-2.8%	-1.1%	-2.8%	8.49µM*	7.0%
Cc1cc([N+](=O)[O-])nn1Cc1ccc(C(=O)N/N=C/c2ccccc2)cc1	-2.3%	-0.2%	-2.9%	-4.7%	?	6.1%
COc1cccc2cc(-c3nnc(-c4ccc(Cl)cc4)o3)c(=O)oc12	.	.	.	-0.5%	1.69µM*	.
CCCn1c(O)c(N=NC(=O)c2cccnc2)c2cc(Br)ccc21	2.0%	.	11.5%	.	-1.6%	0.5%
O=C(Nc1ccc(Cl)cc1Cl)c1ccc2ncsc2c1	2.24µM*	.	2.24µM*	.	2.69µM*	?
O=C(CSc1ncnc2nc[nH]c12)c1ccccc1	3.98µM*	-4.8%[7.66 µM]	2.82µM*	11.2µM*!	21.3µM*	0.8%
Cc1coc2c1c(C)cc1oc(=O)c(CC(=O)NCCCCCC(=O)O)c(C)c12	-2.6%	.	-0.5%	.	?	2.6%
O=C(O)CCC(=O)c1ccc2c(c1)OCCO2	6.4%	-1.3%	0.7%	11.9%	-13.9%	0.3%
CCOC(=O)c1sc2nc(NC(=O)C(C)(C)C)sc2c1C	1.26µM*	-5.0%	0.891µM*	?	2.69µM*	2.59µM*
CC(=O)c1cccc(NC(=O)CCc2nnc3ccc(N4CCOCC4)nn23)c1	3.8%	.	-1.0%	.	-0.5%	0.2%
CN(C)c1ccc(/C=N/NC(=O)c2ccn(C)n2)cc1	4.47µM*	.	2.51µM*	.	3.79µM*	?
Cc1cccc(NC(=O)/C(C#N)=C/c2ccc(C)o2)c1	.	.	.	12.6µM*	9.53µM*	.
CCCCCCCCC(=O)N/N=C/c1ccccn1	-1.7%	-0.9%	1.4%	-2.4%	3.1%	-1.3%
O=C(O)COc1cccc(/C=C2/SC(=S)N(Cc3ccccc3)C2=O)c1	-1.3%	.	2.6%	.	?	-7.9%
CN1CCN(CC(=O)Nc2ccc(OC(F)(F)F)cc2)CC1	0.4%[1.84 µM]	.	1.0%	.	-0.4%	-1.6%
CCOc1ccccc1C(=O)Nc1nc2c(s1)CC(C)CC2 (configuration not stated)	.	.	.	.	2.69µM*	.
CC(=O)Nc1ccc(OS(=O)(=O)c2ccccc2C)cc1	15.2%	-3.1%	-0.4%	.	0.4%	3.2%
COc1ccc(-c2cc(C(=O)NNC(=S)NC(=O)c3c(-c4ccccc4)noc3C)[nH]n2)cc1	2.0%	2.1%	-3.7%	-7.7%	9.53µM*	-7.6%
Cc1nc(SCC(=O)N(C)C2CCS(=O)(=O)C2)c2ccccc2n1 (configuration not stated)	.	.	.	.	.	-4.3%
NNC(=O)c1csc(COc2cc(Cl)cc(Cl)c2)n1	-3.3%	.	-5.7%	.	3.9%	0.9%

Assay outcomes: PubChem, National Center for Advancing Translational Sciences (NCATS)
